Records with an inconclusive call do not appear. The source made the active and inactive calls. The calls were made as follows, unless noted: active = hit-call score of the fitted dose curve at least 0.9, where 1 is the maximum; inactive = score below 0.9.

This passage reports outcome and AC50 results from PubChem BioAssay (EPA / NIEHS).

The target in experiment [1] is Myc proto-oncogene protein (Homo sapiens) (UniProt P01106). As to the kind of experiment: ATG_Myc_CIS: Attagene CIS-FACTORIAL HepG2 Assay for human Myelocytomatosis (Myc) Proto-Oncogene Transcription Factor (AID 2282990). Particulars: HepG2, Attagene cis-reporter transcription factor activity; actives raise or lower the signal. The procedure, abridged:
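Multiplexed cis-reporter transcription in HepG2 cells after 24 h chemical treatment. Reporter mRNA measured by RT-PCR and capillary electrophoresis fluorescence; activity fitted bidirectionally against DMSO control.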

Experiment [2] can be described thus: ATG_NRF2_ARE_CIS: Attagene CIS-FACTORIAL HepG2 Assay for human Nuclear Factor Erythroid 2 Related Factor 2 (NFR2) response to Antioxidant Response Elements (ARE) (AID 2282992). As to conditions: HepG2 Attagene ARE/NRF2 reporter, transcription factor activity; actives raise or lower the signal. The procedure, abridged:
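Endogenous transcription factor activity in human liver HepG2 cells is tracked via a cis-element-driven reporter within a multiplexed set. mRNA induction is read by RT-PCR and capillary electrophoresis after 24 h, with DMSO as baseline.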

Experiment [3] is described as follows: ATG_Oct_MLP_CIS: Attagene CIS-FACTORIAL HepG2 Assay for human Octamer-Binding Transcription Factor (Oct) (AID 2282993). As to conditions: HepG2 Attagene cis-factorial Oct reporter, mRNA; actives raise or lower the signal. The essentials: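 Read-out: reporter mRNA via RT-PCR plus capillary electrophoresis of 6-FAM-labelled fragments. Transiently transfected HepG2, 24 h exposure, endogenous TF activity on cis elements. Gain or loss of signal fitted relative to DMSO.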

The target in experiment [4] is Cellular tumor antigen p53 (Homo sapiens) (UniProt P04637). Put plainly: ATG_p53_CIS: Attagene CIS-FACTORIAL HepG2 Assay for human p53 Transcription Factor (AID 2282994). Particulars: HepG2 p53 cis-element reporter, Attagene mRNA; actives raise or lower the signal. The essentials:
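Steps: transfect HepG2 with multiplexed cis reporter constructs; dose chemicals 24 h; extract RNA, reverse-transcribe, PCR-amplify reporter sequences; FAM-label, HpaI-digest, resolve fragments by CE. Activity fitted both directions relative to DMSO.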

Experiment [5] is described as follows: BSK_3C_uPAR: BioMAP Diversity Plus: 3C Assay for Urokinase-type plasminogen activator receptor (uPAR) Biomarker Activity (AID 2282998). Particulars: BioMAP 3C HUVEC, uPAR biomarker ELISA; actives raise or lower the signal. The essentials:
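HUVEC primary cells; 24 h post-dose; uPAR by ELISA; gain or loss of signal fitted bidirectionally vs DMSO baseline.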

Experiment [6] can be described thus: BSK_3C_VCAM1: BioMAP Diversity Plus: 3C Assay for Vascular cell adhesion molecule 1 (VCAM1) Biomarker Activity (AID 2282999). Particulars: BioMAP 3C HUVEC, VCAM1 ELISA, cytokine-stimulated; actives raise or lower the signal. The procedure, abridged:
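Vascular primary endothelium (human umbilical vein) was exposed to chemicals and assayed 24 h later. VCAM-1 levels came from ELISA, with DMSO serving as baseline for bidirectional fitting.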

Experiment [7] in a line: BSK_4H_Eotaxin3: BioMAP Diversity Plus: 4H Assay for Eotaxin 3 Biomarker Activity (AID 2283000).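 As to outcome: CCL26 protein level quantified by ELISA in parallel with SRB cytotoxicity check.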 As to conditions: primary human endothelial cells (HUVEC); actives raise or lower the signal. The essentials:
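Human umbilical vein endothelial cells (BSK_4H system) dosed with test chemical; Eotaxin-3 (CCL26) measured by ELISA 24 h after dosing. Bidirectional curve fitting relative to DMSO negative control as baseline.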

Experiment [8] deals with human Peroxisome Proliferator-activated Receptor alpha (PPARa), PPARA (gene 5465) (UniProt Q07869). Put plainly: ATG_PPARa_TRANS: Attagene TRANS-FACTORIAL HepG2 Assay for human Peroxisome Proliferator-activated Receptor alpha (PPARa) (AID 2283001; active = hit-call score of the fitted dose curve at least 0.9, where 1 is the maximum). The procedure, abridged:
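Exposure: 24 h, transiently transfected HepG2 cells. Endpoint: GAL4-UAS reporter mRNA, RT-PCR with capillary electrophoresis fluorescence. Baseline: DMSO; increases fitted.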

Experiment [9] addresses human Peroxisome Proliferator-activated Receptor delta (PPARd), PPARD (gene 5467) (UniProt Q03181). Put plainly: ATG_PPARd_TRANS: Attagene TRANS-FACTORIAL HepG2 Assay for human Peroxisome Proliferator-activated Receptor delta (PPARd) (AID 2283002; active = hit-call score of the fitted dose curve at least 0.9, where 1 is the maximum). The procedure, abridged: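 Multiplexed trans-activation format: HepG2 liver cells expressing exogenous NR-Gal4 chimeras and GAL4-UAS reporters were exposed for 24 h. Reporter mRNA was detected by RT-PCR with capillary electrophoresis fluorescence; activity fitted as gain of signal relative to DMSO.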

Read-out in experiment [10]: Intercellular Adhesion Molecule 1 (ICAM1), ICAM1 (gene 3383)
Put plainly: BSK_3C_ICAM1: BioMAP Diversity Plus: 3C Assay for Intercellular Adhesion Molecule 1 (ICAM1) Biomarker Activity (AID 2283003). Particulars: primary human endothelial cells (HUVEC); actives raise or lower the signal. The essentials:
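ELISA read-out of ICAM-1; HUVEC (primary human), 3C system, 24 h post-dosing; bidirectional fit vs DMSO baseline.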

The nature of experiment [11]: BSK_3C_Proliferation: Cell Proliferation Assessment in the BioMAP Diversity Plus: 3C Assay (AID 2283006).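 As to AC50: potency may reflect either rise or fall in cell number versus DMSO.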 Particulars: primary human endothelial cells (HUVEC). The procedure, abridged: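 HUVEC, sub-confluent; 48 h chemical exposure; 10% TCA fix, 0.1% SRB stain, A560 total protein. Gain or loss of signal fitted both directions vs DMSO control.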
A short description of experiment [12]: ATG_NF_kB_CIS: Attagene CIS-FACTORIAL HepG2 Assay for human Nuclear Factor Kappa B (NF-kB) (AID 2282991). As to conditions: HepG2 Attagene cis-factorial NF-kB reporter mRNA; actives raise or lower the signal. The procedure, abridged:
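Multiplexed cis-reporter assay in transiently transfected HepG2. 24 h treatment; RNA isolated, RT-PCR, labelled fragments resolved by CE. DMSO baseline.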

The target of experiment [13] is Retinoic acid receptor alpha (Homo sapiens) (UniProt P10276). Put plainly: ATG_RARa_TRANS: Attagene TRANS-FACTORIAL HepG2 Assay for human Retinoic Acid Receptor alpha (RARa) (AID 2283005; active = hit-call score of the fitted dose curve at least 0.9, where 1 is the maximum). The essentials: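 HepG2 cells transiently transfected with multiple reporter units expressing chimeric RARα-GAL4 fusion, with GAL4-UAS-driven reporters. After 24 h compound exposure, reporter mRNA induction quantified by RT-PCR and capillary electrophoresis with fluorescent labeling; gain-of-signal fitted relative to DMSO control.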
Retinoic acid receptor alpha (Homo sapiens), sequence (P10276 whole entry, looked up, the tested form may be a part): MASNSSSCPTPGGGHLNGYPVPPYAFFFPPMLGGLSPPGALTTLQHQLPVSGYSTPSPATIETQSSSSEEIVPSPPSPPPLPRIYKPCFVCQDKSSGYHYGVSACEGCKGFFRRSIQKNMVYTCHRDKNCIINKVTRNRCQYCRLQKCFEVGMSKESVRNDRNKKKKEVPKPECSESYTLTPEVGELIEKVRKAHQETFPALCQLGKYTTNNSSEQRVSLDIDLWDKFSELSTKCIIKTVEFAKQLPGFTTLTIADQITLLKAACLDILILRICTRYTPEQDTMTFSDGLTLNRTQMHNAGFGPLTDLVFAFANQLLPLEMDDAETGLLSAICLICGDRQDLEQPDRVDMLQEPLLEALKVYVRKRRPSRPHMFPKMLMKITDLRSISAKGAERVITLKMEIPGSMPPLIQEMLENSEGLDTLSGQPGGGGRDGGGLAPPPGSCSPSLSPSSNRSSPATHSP

Experiment [14] concerns the target Nuclear receptor subfamily 1 group I member 2 (Homo sapiens) (UniProt O75469). Put plainly: ATG_PXR_TRANS: Attagene TRANS-FACTORIAL HepG2 Assay for human Pregnane X Receptor (PXR) (AID 2283008; active = hit-call score of the fitted dose curve at least 0.9, where 1 is the maximum). The essentials: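 HepG2 transfected (FuGene 6) with GAL4-UAS reporter units + PXR-Gal4 chimera; dosed 24 h. Total RNA → oligo(dT) RT → PCR → 6-FAM primer extension → HpaI cut → CE. Gain-of-signal vs DMSO.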

Experiment [15] addresses Peroxisome proliferator-activated receptor gamma (Homo sapiens) (UniProt P37231). Put plainly: ATG_PPARg_TRANS: Attagene TRANS-FACTORIAL HepG2 Assay for human Peroxisome Proliferator-activated Receptor-gamma (PPARg) (AID 2283007; active = hit-call score of the fitted dose curve at least 0.9, where 1 is the maximum). The procedure, abridged: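 Human hepatoma HepG2, transient MRTU transfection, 24 h treatment. mRNA reporter signal by RT-PCR plus capillary electrophoresis, fluorescence detection; fitted for increase over DMSO negative control.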

Experiment [16] is described as follows: BSK_3C_TissueFactor: BioMAP Diversity Plus: 3C Assay for Tissue Factor Biomarker Activity (AID 2282997). Particulars: BioMAP 3C HUVEC, tissue factor biomarker readout; actives raise or lower the signal. The procedure, abridged:
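Tissue factor on primary human umbilical vein endothelium was read by ELISA 24 h after dosing, gain or loss relative to DMSO. Cytotoxicity ran alongside via SRB (0.1%, TCA-fixed, 560 nm).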

Experiment [17] has as its target human RAR-related Orphan Receptor beta (RORb), RORB (gene 6096) (UniProt Q92753). As to the kind of experiment: ATG_RORb_TRANS: Attagene TRANS-FACTORIAL HepG2 Assay for human RAR-related Orphan Receptor beta (RORb) (AID 2283010; active = hit-call score of the fitted dose curve at least 0.9, where 1 is the maximum). The essentials:
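HepG2, transient MRTU transfection (GAL4-UAS reporters, exogenous NR-Gal4 chimeras); 24 h compound exposure; total RNA → RT-PCR → 6-FAM primer extension → HpaI digest → CE fluorescence. Positive direction vs DMSO baseline.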

Myc proto-oncogene protein (Homo sapiens), sequence (P01106 whole entry, looked up): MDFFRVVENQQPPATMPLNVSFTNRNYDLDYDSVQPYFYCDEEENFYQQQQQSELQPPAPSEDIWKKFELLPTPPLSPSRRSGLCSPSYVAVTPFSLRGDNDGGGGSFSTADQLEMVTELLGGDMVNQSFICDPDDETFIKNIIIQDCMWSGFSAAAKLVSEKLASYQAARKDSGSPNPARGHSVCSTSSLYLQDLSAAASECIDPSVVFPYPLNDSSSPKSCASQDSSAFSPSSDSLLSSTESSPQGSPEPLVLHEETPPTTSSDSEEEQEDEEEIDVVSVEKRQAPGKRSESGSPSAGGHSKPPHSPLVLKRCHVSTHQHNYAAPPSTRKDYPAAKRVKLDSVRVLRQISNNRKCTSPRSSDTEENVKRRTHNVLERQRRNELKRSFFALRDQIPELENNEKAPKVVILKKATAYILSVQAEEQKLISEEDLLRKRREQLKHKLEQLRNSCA
Peroxisome proliferator-activated receptor gamma (Homo sapiens), sequence (P37231 whole entry, looked up): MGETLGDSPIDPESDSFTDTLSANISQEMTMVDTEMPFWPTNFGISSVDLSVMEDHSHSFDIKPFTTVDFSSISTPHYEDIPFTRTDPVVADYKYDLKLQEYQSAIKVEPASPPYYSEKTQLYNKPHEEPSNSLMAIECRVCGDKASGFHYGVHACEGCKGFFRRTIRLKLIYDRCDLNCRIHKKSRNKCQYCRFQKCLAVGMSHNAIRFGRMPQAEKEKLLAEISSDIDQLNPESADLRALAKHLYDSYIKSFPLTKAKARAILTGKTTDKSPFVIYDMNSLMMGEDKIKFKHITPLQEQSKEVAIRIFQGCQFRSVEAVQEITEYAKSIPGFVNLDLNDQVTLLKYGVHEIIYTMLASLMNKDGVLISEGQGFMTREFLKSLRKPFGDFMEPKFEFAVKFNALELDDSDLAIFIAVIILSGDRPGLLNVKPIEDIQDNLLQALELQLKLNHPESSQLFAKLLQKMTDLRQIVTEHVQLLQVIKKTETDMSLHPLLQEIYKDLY
human Peroxisome Proliferator-activated Receptor alpha (PPARa), PPARA (gene 5465), sequence (Q07869 whole entry, looked up, the tested form may be a part): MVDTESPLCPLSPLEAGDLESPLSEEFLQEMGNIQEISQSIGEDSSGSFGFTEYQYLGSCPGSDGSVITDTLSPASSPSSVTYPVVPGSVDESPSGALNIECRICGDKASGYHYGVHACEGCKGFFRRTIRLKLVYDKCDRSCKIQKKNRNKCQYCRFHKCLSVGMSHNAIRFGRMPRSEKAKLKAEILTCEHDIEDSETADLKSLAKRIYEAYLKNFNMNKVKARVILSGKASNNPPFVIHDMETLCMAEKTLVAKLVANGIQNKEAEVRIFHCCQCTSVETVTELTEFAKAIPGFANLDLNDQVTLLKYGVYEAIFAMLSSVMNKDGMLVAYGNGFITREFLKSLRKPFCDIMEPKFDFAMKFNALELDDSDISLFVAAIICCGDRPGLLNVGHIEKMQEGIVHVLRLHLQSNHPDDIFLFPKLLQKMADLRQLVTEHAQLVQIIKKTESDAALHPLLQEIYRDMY
human Peroxisome Proliferator-activated Receptor delta (PPARd), PPARD (gene 5467), sequence (Q03181 whole entry, looked up, the tested form may be a part): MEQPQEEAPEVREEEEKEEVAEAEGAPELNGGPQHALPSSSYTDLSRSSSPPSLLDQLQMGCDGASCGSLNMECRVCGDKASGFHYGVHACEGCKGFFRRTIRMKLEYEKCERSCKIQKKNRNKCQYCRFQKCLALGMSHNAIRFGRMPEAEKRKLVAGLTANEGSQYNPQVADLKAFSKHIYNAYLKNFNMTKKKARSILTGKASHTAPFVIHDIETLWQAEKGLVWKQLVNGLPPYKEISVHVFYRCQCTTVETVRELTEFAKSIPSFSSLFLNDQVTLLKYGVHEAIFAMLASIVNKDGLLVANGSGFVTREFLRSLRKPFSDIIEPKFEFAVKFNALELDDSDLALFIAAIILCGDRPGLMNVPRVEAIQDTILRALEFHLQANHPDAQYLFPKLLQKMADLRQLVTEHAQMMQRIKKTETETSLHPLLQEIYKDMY
Cellular tumor antigen p53 (Homo sapiens), sequence (P04637 whole entry, looked up, the tested form may be a part): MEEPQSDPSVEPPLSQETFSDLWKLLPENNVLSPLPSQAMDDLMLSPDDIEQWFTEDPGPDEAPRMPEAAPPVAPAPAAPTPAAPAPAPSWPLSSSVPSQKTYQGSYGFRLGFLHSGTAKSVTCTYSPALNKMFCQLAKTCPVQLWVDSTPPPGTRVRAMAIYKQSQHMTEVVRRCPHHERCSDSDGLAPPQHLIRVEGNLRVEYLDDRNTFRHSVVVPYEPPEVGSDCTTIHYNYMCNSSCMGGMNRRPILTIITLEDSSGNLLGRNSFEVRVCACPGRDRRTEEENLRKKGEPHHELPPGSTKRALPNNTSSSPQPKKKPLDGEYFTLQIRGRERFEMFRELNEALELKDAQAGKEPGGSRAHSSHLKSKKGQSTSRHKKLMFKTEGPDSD
Nuclear receptor subfamily 1 group I member 2 (Homo sapiens), sequence (O75469 whole entry, looked up, the tested form may be a part): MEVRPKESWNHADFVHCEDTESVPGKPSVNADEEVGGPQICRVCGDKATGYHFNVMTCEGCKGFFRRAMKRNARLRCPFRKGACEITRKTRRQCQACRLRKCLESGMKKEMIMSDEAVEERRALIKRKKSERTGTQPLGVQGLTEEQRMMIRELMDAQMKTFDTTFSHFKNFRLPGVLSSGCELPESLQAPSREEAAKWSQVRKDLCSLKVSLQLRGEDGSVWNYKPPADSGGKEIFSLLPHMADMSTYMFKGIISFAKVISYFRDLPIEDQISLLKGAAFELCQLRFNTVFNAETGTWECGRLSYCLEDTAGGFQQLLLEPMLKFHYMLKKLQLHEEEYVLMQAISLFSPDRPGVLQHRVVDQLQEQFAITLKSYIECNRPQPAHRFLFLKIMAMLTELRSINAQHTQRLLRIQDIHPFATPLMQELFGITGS
human RAR-related Orphan Receptor beta (RORb), RORB (gene 6096), sequence (Q92753 whole entry, looked up, the tested form may be a part): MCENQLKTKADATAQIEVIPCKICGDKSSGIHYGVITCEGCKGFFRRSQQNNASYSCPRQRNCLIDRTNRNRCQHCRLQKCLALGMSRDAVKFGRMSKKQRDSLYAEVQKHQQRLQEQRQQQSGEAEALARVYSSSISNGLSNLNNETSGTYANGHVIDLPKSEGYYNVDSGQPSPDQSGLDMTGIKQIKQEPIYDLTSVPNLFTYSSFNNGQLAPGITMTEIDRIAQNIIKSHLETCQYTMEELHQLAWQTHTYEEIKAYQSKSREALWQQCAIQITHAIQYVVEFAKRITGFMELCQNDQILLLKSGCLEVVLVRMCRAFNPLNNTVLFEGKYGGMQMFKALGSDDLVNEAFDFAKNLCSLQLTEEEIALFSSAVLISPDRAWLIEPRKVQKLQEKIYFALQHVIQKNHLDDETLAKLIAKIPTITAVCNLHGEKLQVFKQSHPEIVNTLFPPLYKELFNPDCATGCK

In the case of `CC(=O)C(C)=CC1C(C)=CCCC1(C)C` (centres undefined), the call in [1], in experiment [2], in experiment [3], in experiment [4], in [5] and in experiment [6] was inactive. Further, the result in [7], in experiment [8], in experiment [9], in experiment [10] and in experiment [11] was inactive.
Turning to `c1cc(-c2ccncc2)ccn1`, the compound was classed as inactive in [1], in experiment [12], in experiment [2], in [3], in experiment [4] and in experiment [5]. Also, the result in experiment [6], in [7], in experiment [10], in [13] and in experiment [11] was inactive.
Turning to `Clc1cc(Cl)c(Cl)cc1Cl`, the compound was classed as inactive in experiment [1], in experiment [12], in [2], in experiment [3], in [4] and in [5]. Further, the result in experiment [6], in experiment [7], in experiment [8], in experiment [9], in experiment [10] and in experiment [11] was inactive. Also, the compound was classed as inactive in [14].
By AC50 is commonly meant the concentration giving half of the maximal activity seen. With `COc1cc(/C=C/C(=O)CC(=O)/C=C/c2ccc(O)c(OC)c2)ccc1O`, the compound was called inactive in experiment [1], in experiment [8], in [9], in experiment [13] and in experiment [14]. In addition, the AC50 is 33.4 µM (active) in experiment [12]; 8.71 µM (active) in [2]; 33.4 µM (active) in experiment [3]; 50.2 µM (active) in experiment [4]; 8 µM (active) in experiment [15].
On to `CN1CCN(Cc2cc(-c3ccc4[nH]c(=O)oc4c3)co2)[C@@H](c2ccc(F)cc2)C1`, for which the outcome in experiment [1], in experiment [6], in [7], in experiment [8], in experiment [9] and in [10] was inactive. In addition, in experiment [14], the result was inactive. In addition, the AC50 in [12] is 8.72 µM (active); in [2], 61.4 µM (active); in experiment [3], 45.4 µM (active); in experiment [4], 12.1 µM (active); in experiment [5], 26.7 µM (active); in experiment [11] it was 23.4 µM (active). Besides, the AC50 in [15] was 42.4 µM (active).
Regarding `Cc1cc(NC(=O)C(=O)O)cc(C)c1Oc1ccc(O)c2c1CCC2`, the compound was classed as inactive in experiment [1], in experiment [2], in [3], in [4], in experiment [16] and in [5]. Besides, the result in [6], in experiment [7], in experiment [8], in [9], in [10] and in experiment [11] was inactive. The result in [14] was inactive.
As to `CCOc1ccc2c(c1)C(C)=CC(C)(C)N2`, the outcome in experiment [1], in [4], in [5], in experiment [6], in [7] and in [8] was inactive. Also, the result in experiment [10], in [11] and in experiment [17] was inactive. Also, the AC50 in [2] is 27.1 µM (active); in experiment [3] it was 142 µM (active); in [9], 170 µM (active); in [15], 28.7 µM (active); in experiment [14] it was 1.86 µM (active).
In the case of `CCc1c(C(=O)NN2CCCCC2)nn(-c2ccc(Cl)cc2Cl)c1-c1ccc(Br)cc1`, the outcome in experiment [1], in experiment [12], in experiment [3], in experiment [4], in experiment [9] and in experiment [10] was inactive. For the same compound, the compound was called inactive in [14]. Besides, the AC50 in experiment [2] was 1.53 µM (active); in experiment [5] it was 6.7 µM (active); in [6], 11.1 µM (active); in experiment [7] it was 8.48 µM (active); in experiment [11], 6.79 µM (active); in experiment [15], 0.0976 µM (active).
